We go through ten molecules from PubChem BioAssay.

Activity calls are given as the source filed them.

Assay [1] can be described thus: compound effects on lung adenocarcinoma cell viability – A549, calcein-AM fluorescence, 48 h, basal, profiling panel (AID 1162). Note: test concentration not given here. The conditions noted are these: higher = more signal.
The nature of assay [2]: compound effects on differentiated 3T3-L1 adipocyte viability – cell-based, 3T3-L1 adipocytes, calcein-AM fluorescence, 48 h, basal, profiling panel (AID 1163). Note: test concentration not given here. As to conditions: 3T3-L1 adipocytes viability, higher = more signal.
Assay [3] can be described thus: compound effects on hepatocellular carcinoma cell viability – HepG2, calcein-AM fluorescence, 48 h, basal, profiling panel (AID 1164). Note: test concentration not given here. As to conditions: higher = more signal.
Assay [4] in a line: compound effects on multiple myeloma cell viability – MM1S, calcein-AM fluorescence, 48 h, basal, profiling panel (AID 1165). Note: test concentration not given here. As to conditions: higher = more signal.
A short description of assay [5]: calcein-AM signal in unstimulated myeloma cells – cell-based, calcein-AM fluorescence, 48 h, PK04 Diversity Set, profiling panel (AID 1166).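 Note: cells grown under basal conditions without added stimulus; test concentration not given here.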 The conditions noted are these: RPMI8226 myeloma viability, higher = more signal.
The nature of assay [6]: JC-1 mitochondrial signal, unstimulated HepG2 cells – cell-based, JC-1 fluorescence, 24 h, 100 nL compound, profiling panel (AID 1167). Note: test concentration not given here. The conditions noted are these: HepG2 mitochondrial potential, higher = more signal.
The nature of assay [7]: JC-1 mitochondrial signal, unstimulated adipocytes – cell-based, JC-1 fluorescence, 3T3-L1 adipocytes, 24 h, 100 nL compound, profiling panel (AID 1168). Note: test concentration not given here. The conditions noted are these: JC-1 mitochondrial fluorescence, higher = more signal, called active from +8 up or from −8 down.
The nature of assay [8]: JC-1 mitochondrial signal, unstimulated myeloma cells – cell-based, JC-1 fluorescence, RPMI8226, 24 h, 100 nL compound, profiling panel (AID 1169). Note: test concentration not given here. As to conditions: JC-1 mitochondrial potential fluorescence, higher = more signal.
Assay [9] can be described thus: JC-1 mitochondrial signal, unstimulated MM1S myeloma – cell-based, JC-1 fluorescence, 24 h, 100 nL compound, profiling panel (AID 1170). Note: test concentration not given here. As to conditions: MM1S mitochondrial potential, higher = more signal.
A short description of assay [10]: resazurin metabolic signal in A549 cells – cell-based, resazurin fluorescence, 24 h, PK04 Diversity Set, profiling panel (AID 1171). Note: test concentration not given here. As to conditions: A549 viability, higher = more signal, called active from +8 up or from −8 down.
Assay [11] can be described thus: resazurin metabolic signal in HepG2 cells – cell-based, resazurin fluorescence, 24 h, PK04 Diversity Set, profiling panel (AID 1172). Note: test concentration not given here. The conditions noted are these: HepG2 viability, higher = more signal. On the technique in general: Alamar Blue is a resazurin reagent that responds to reducing activity.
Assay [12] is described as follows: budding yeast growth changes without added modifier – OD600, strain BY4716, 24 h, basal condition, primary screen (AID 1173). As to conditions: S. cerevisiae BY4716 growth, OD600, 24 h; higher = more signal, called active from +8 up or from −8 down.
Assay [13] in a line: viability profiling in MM1S myeloma cells – cell-based, resazurin fluorescence, basal, 24 h, PK04 Diversity Set, profiling panel (AID 1174). Note: test concentration not given here. The conditions noted are these: higher = more signal, called active from +8 up or from −8 down.
For assay [14], the target named is Dihydroorotate dehydrogenase (quinone), mitochondrial (Plasmodium falciparum (isolate 3D7)) (UniProt Q08210). Nature of the assay: inhibition of P. falciparum DHODH – biochemical, C-terminal His tag, absorbance 600 nm, primary screen (AID 1175).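 Note: recombinant parasite enzyme with a five histidine tag at its C terminus; test concentration not given here.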 The conditions noted are these: PfDHODH enzyme, DCIP absorbance 600 nm; higher = more signal, called active from +8 up or from −8 down.

A short description of assay [15]: growth modulation of vineyard yeast isolate – strain RM11-1a, OD600, basal, 24 h, primary screen (AID 1177).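 Note: cultures grown under basal conditions with no added stressor; test concentration not given here.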 As to conditions: S. cerevisiae RM11-1a growth, OD600, 24 h; higher = more signal, called active from +8 up or from −8 down.
Assay [16] can be described thus: growth of efflux-deficient E. coli DRC39 – strain DRC39, OD650, 24 h, E. coli filamentation inducers, primary screen (AID 1178).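 Note: growth measured as culture turbidity by optical density at 650 nm; test concentration not given here.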 As to conditions: E. coli DRC39 acrAB, higher = more signal, called active from +8 up or from −8 down.
A short description of assay [17]: growth of efflux-deficient E. coli DRC39 – strain DRC39, OD650, 48 h, E. coli filamentation inducers, primary screen (AID 1179).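 Note: screen aims at cell division blockers that make cells filament.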 The conditions noted are these: E. coli DRC39 delta-acrAB growth, higher = more signal, called active from +8 up or from −8 down.
The nature of assay [18]: viability profiling in RPMI8226 myeloma cells – cell-based, resazurin fluorescence, basal, 24 h, PK04 Diversity Set, profiling panel (AID 1180).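 Note: RPMI8826 multiple myeloma cell line at 5000 cells per well; test concentration not given here.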 As to conditions: higher = more signal.
The target of assay [19] is E3 ubiquitin-protein ligase XIAP (Homo sapiens) (UniProt P98170). Kind of assay: small molecules binding XIAP protein – biophysical, small-molecule microarray, fluorescence 635 nm, primary screen (AID 1181).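 Note: score merges 667 nm emission and signal to noise over triplicate slides.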 The conditions noted are these: higher = more signal.
Sequence of E3 ubiquitin-protein ligase XIAP (Homo sapiens) (P98170 whole entry, looked up): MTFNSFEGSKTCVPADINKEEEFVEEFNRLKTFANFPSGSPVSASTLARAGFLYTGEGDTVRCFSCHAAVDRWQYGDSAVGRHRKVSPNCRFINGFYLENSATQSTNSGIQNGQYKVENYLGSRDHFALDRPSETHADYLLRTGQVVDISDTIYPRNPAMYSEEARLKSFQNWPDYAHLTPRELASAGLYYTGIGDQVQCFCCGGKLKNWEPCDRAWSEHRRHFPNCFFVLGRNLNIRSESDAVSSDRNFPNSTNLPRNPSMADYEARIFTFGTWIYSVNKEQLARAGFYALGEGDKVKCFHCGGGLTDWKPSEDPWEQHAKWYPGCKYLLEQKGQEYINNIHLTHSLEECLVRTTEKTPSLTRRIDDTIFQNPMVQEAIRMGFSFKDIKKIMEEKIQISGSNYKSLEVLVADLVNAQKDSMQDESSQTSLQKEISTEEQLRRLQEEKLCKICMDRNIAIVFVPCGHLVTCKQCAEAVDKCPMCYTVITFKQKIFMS

Sequence of Dihydroorotate dehydrogenase (quinone), mitochondrial (Plasmodium falciparum (isolate 3D7)) (Q08210 whole entry, looked up): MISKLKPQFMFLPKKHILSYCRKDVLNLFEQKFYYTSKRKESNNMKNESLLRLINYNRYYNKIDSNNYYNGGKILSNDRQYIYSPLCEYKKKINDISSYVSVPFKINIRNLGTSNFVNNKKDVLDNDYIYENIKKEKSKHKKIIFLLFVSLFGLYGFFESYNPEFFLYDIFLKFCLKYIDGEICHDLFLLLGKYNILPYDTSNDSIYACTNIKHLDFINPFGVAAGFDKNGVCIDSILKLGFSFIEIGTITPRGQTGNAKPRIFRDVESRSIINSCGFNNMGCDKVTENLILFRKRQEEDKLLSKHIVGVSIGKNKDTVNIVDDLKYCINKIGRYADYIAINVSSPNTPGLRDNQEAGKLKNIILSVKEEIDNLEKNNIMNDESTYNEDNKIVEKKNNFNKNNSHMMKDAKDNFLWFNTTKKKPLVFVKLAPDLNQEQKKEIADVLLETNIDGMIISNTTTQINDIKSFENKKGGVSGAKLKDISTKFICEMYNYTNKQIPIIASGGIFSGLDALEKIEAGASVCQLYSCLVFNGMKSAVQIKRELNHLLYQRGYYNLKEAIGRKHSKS

As to `COc1cccc([C@@H]2[C@@H](C)CC[C@H]3C(=O)N4[C@H](c5cccc(OC)c5)[C@@H](C)CC[C@H]4C(=O)N23)c1`, the z-score in assay [1] was 2.04; in [2], 0.512; in assay [3] it was 0.761; in [4], 0.656; in [5], 1.34; in assay [6] it was 1.51. For the same molecule, the z-score was 0.891 (inactive) in [7]; -0.395 in [8]; 1.13 in assay [9]; 1.51 (inactive) in assay [10]; 1.96 in assay [11]; -2.76 (inactive) in assay [12]. For the same molecule, the z-score was 1.24 (inactive) in [13]; -3.28 (inactive) in assay [15]; 0.697 (inactive) in assay [16]; -1.17 (inactive) in [17]; 1.42 in assay [18]. In addition, the composite z-score is -1.35 (inactive) in [14] and -0.0599 in [19].
Turning to `C=CC[C@]1(C(=O)NCC(O)CO)N=C(c2ccc(OCCCO)cc2)O[C@H]1c1ccccc1` (stereo not given in full), the z-score in assay [1] was 0.495; in assay [2], 0.991; in assay [3] it was 0.417; in assay [4], -0.176; in assay [5], 0.213; in [6] it was -0.0851. Also, the z-score is -0.386 (inactive) in assay [7]; -0.895 in assay [8]; 0.334 in [9]; 0.912 (inactive) in assay [10]; 0.766 in [11]; -1.49 (inactive) in [12]. For the same molecule, the z-score is 0.776 (inactive) in [13]; -1.07 (inactive) in [15]; 1.44 (inactive) in [16]; 0.199 (inactive) in assay [17]; 1.01 in [18]. Moreover, the composite z-score was -0.537 (inactive) in assay [14] and -0.0102 in assay [19].
`O=C(O)[C@@H]1Cc2c([nH]c3ccccc23)[C@@H](c2ccccc2)N1`: the z-score in assay [1] was 0.0265; in [2] it was 1.21; in assay [3], -0.55; in assay [4] it was 0.424; in assay [5], 0.519; in [6] it was 0.516. In addition, the z-score is -0.284 (inactive) in assay [7]; -0.122 in [8]; 0.0857 in [9]; 0.216 (inactive) in assay [10]; 0.326 in assay [11]; -0.949 (inactive) in [12]. The z-score is 1.14 (inactive) in [13]; -0.19 (inactive) in assay [15]; -0.266 (inactive) in [16]; 0.0747 (inactive) in [17]; 0.724 in assay [18]. In addition, the composite z-score in assay [14] is -0.36 (inactive); in assay [19] it was -0.127.
Regarding `CCCCCCc1nc(C2CC2)c(C)c2c1[Si](C(C)C)(C(C)C)OC2`, the z-score in assay [1] was 0.632; in assay [2], 2.88; in [3], -0.693; in [4], -0.155; in assay [5] it was -0.499; in assay [6], 0.366. Also, the z-score in [7] was 1.56 (inactive); in assay [8] it was 0.296; in assay [9], 0.419; in assay [10], -0.207 (inactive); in assay [11], 0.252; in [12] it was -0.875 (inactive). For the same molecule, the z-score in assay [13] is 1.47 (inactive); in assay [15], -2.89 (inactive); in assay [16], 1.6 (inactive); in assay [17] it was 0.878 (inactive); in assay [18], 0.232. The composite z-score in assay [14] is -3.54 (inactive); in assay [19] it was 0.109.
Consider `CO[C@H]1COC(=O)[C@@H](C)COC(=O)[C@H](Cc2ccccc2)NC(=O)CC=C[C@H]1C`, for which the z-score in [1] is -0.0475; in assay [2], 0.838; in assay [3], 0.53; in [4], -0.0069; in assay [5] it was -0.602; in [6], 0.756. In addition, the z-score is 0.906 (inactive) in assay [7]; 0.25 in [8]; 0.877 in assay [9]; 0.733 (inactive) in assay [10]; 0.495 in assay [11]; -1.05 (inactive) in assay [12]. For the same molecule, the z-score in assay [13] was 1.06 (inactive); in assay [15], -1.48 (inactive); in assay [16], 0.586 (inactive); in assay [17], 0.274 (inactive); in [18] it was 0.794. For the same molecule, the composite z-score in [14] is 0.234 (inactive); in [19] it was -0.0293.
Consider `O=C1OCC=C[C@H]2OC34C=CCN(Cc5ccccc5)C(=O)[C@H]3N(CCCCCO)C(=O)[C@@H]4[C@@H]12` (stereo not given in full), for which the z-score was 0.16 in assay [1]; 2.65 in assay [2]; -0.566 in assay [3]; -0.231 in [4]; -0.166 in [5]; 0.00385 in assay [6]. Besides, the z-score in assay [7] was 1.45 (inactive); in assay [8], 1.27; in assay [9] it was 1.72; in [10] it was -0.208 (inactive); in [11], -0.399; in assay [12], -0.693 (inactive). In addition, the z-score in assay [13] was 0.238 (inactive); in assay [15], -0.512 (inactive); in [16] it was 1.77 (inactive); in [17], 1.22 (inactive); in assay [18], 0.58. In addition, the composite z-score was -0.0022 (inactive) in [14] and 0.101 in [19].
As to `CC(C)N1CC=CC23O[C@@H]4/C=C\CCCOC(=O)C4[C@H]2C(=O)N(CCO)[C@@H]3C1=O` (stereo not given in full), the z-score in assay [1] was 1.63; in [2] it was 0.472; in assay [3] it was 0.499; in assay [4], 1.37; in [5], 0.629; in assay [6], 1.42. For the same molecule, the z-score in assay [7] was 2.1 (inactive); in assay [8], -0.442; in assay [9] it was 0.776; in assay [10], 1.39 (inactive); in assay [11], 1.09; in assay [12], -1.71 (inactive). Also, the z-score is 0.998 (inactive) in [13]; -2.54 (inactive) in assay [15]; 2.2 (inactive) in assay [16]; 2.25 (inactive) in assay [17]; 0.855 in [18]. Further, the composite z-score in assay [14] is -1.71 (inactive); in assay [19] it was -0.16.
On to `C[C@@H]1CC[C@H]2C(=O)N3[C@@H](CC[C@@H](C)[C@@H]3c3cccc(N4CCOCC4)c3)C(=O)N2[C@H]1c1cccc(N2CCOCC2)c1`, for which the z-score in assay [1] was 0.197; in [2], 1.3; in [3] it was -0.894; in [4] it was 0.467; in assay [5], -0.267; in assay [6], 1.03. Also, the z-score is 0.543 (inactive) in assay [7]; -0.685 in [8]; 0.713 in assay [9]; 1.05 (inactive) in [10]; 0.728 in [11]; -0.0109 (inactive) in [12]. In addition, the z-score is 1.04 (inactive) in [13]; 1.35 (inactive) in assay [15]; 0.203 (inactive) in assay [16]; 0.202 (inactive) in [17]; 1.39 in assay [18]. For the same molecule, the figures for the composite z-score in assay [14] and in [19] were 0.148 (inactive) and -0.165, respectively.
For `CN(C)CCCC[C@@H]1NC(=O)[C@@H]2C[C@H](C(=O)NCCCCCNC(=O)CS)[C@H](c3ccc(O)cc3)N2C1=O`, the z-score in assay [1] was 0.748; in assay [2], 0.387; in assay [3], -1.02; in assay [4], -0.0855; in [5], 0.262; in assay [6], 1.61. Moreover, the z-score is 0.642 (inactive) in [7]; -0.238 in [8]; 0.422 in [9]; -0.207 (inactive) in assay [10]; -0.23 in assay [11]; -0.312 (inactive) in [12]. In addition, the z-score in [13] is 1.01 (inactive); in [15], -1.13 (inactive); in [16], 0.964 (inactive); in [17], 0.809 (inactive); in assay [18], 0.975. Further, the composite z-score in assay [14] was -1.38 (inactive); in assay [19] it was 0.104.
On to `C=CC[C@@]1(C(=O)N2CCOCC2)N=C(c2ccc(OCCCO)cc2)O[C@@H]1c1ccccc1`, for which the z-score in [1] was 0.429; in assay [2], 1.9; in assay [3], -0.55; in [4], -0.0274; in assay [5] it was -0.624; in assay [6], 0.13. In addition, the z-score is 1.09 (inactive) in [7]; -0.357 in [8]; 0.216 in assay [9]; 1.85 (inactive) in [10]; 0.781 in assay [11]; -1.69 (inactive) in assay [12]. Besides, the z-score in [13] was 1.1 (inactive); in [15], 1.45 (inactive); in assay [16], 0.788 (inactive); in assay [17] it was -0.0676 (inactive); in assay [18], 1.02. In addition, the composite z-score in assay [14] was 0.702 (inactive); in [19] it was -0.167.
